CCHFV vOTU inh – blocks the CCHF virus ovarian tumor domain protease | inhibition, % at 11.5 µM | actives 0.55% (n = 370,000) | CCHFV vOTU protease, Pep-AMC fluorescence; in the data active = inhibition above about 30%; also: 0% = vehicle wells with enzyme and 100% = no enzyme wells
TcdB inh – TcdB glycohydrolase inhibition; TcdB glycohydrolase enzymatic assay, plate reader; inhibition, % at 9.99 µM; P18177; AID 652162; actives 0.24% (n = 350,000); in the data active = inhibition above about 10%
SARS 3CLpro inh-1 – SARS-CoV 3CLpro protease inhibition; recombinant SARS-CoV 3CLpro, quenched FRET peptide cleavage; inhibition, % at 6 µM; actives 0.14% (n = 290,000); AID 1706; in the data active = inhibition above about 12%
DUSP3 inh – inhibitors of human VHR1 phosphatase (DUSP3); P51452; recombinant VHR phosphatase, pNPP absorbance; inhibition, % at 13.3 µM; actives 0.52% (n = 290,000); in the data active = inhibition above about 50%
Vc quorum ag – induces V. cholerae light production without autoinducers. V. cholerae BH1578 lux reporter, luminescence, 6 h. activation, % at 18.7 µM. actives 0.16% (n = 350,000); in the data active = activation mostly above about 9.7%, no sharp cut-off
PriA SSB inh – inhibitors of Klebsiella pneumoniae PriA binding to SSB C-terminal tail. AlphaScreen SSBct-PriA binding, biotinylated peptide. inhibition, % at 33 µM. actives 0.6% (n = 430,000); in the data active = inhibition mostly above about 37%, no sharp cut-off; inactive = mostly below about 20%;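 also: plate controls were negative control peptide for no effect and reference peptide for full effect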
SARS 3CLpro inh-2 – confirmation of SARS coronavirus 3C-like protease inhibitors; QFRET protease activity assay, 3CLpro; actives 36% (n = 380); inhibition, % at 6 µM; shares compounds with SARS 3CLpro inh-1; in the data active = inhibition above about 13%
Numbers without * were called inactive; i = inactive; / = not tested or not shown. Compounds with a hit are over-represented: about 1.3% of the library has one in this group of screens.

SMILES	CCHFV vOTU inh	TcdB inh	SARS 3CLpro inh-1	DUSP3 inh	Vc quorum ag	PriA SSB inh	SARS 3CLpro inh-2
Cn1nccc1C(=O)N1CC(=O)Nc2ccccc21	/	/	/	/	/	3.0	/
CCn1c(COc2ccccc2)nnc1SCC(=O)C(C)(C)C	18.9	/	14.6*	4.4	3.6	-18.6	-1.8
COc1ccc2nc(NNC(=O)C3COc4ccccc4O3)sc2c1 (stereo unspecified)	11.7	39.4*	6.0	-3.6	0.3	7.8	/
COCCNC(=S)N(CCc1c(C)[nH]c2ccc(OC)cc12)Cc1ccco1	-12.6	0.4	-4.4	56.9*	-7.7	17.0	/
Cc1ccc(NC(=O)Nc2cnc(-n3ccnc3)nc2)c(Cl)c1	/	/	/	/	/	-4.0	/
CCCc1cc(=O)n(CC(=O)Nc2c(C)cccc2C)cn1	/	/	/	/	/	4.0	/
CN(C)c1ccc(NC(=O)c2ccc(N3CCOCC3)nc2)cc1	-1.0	1.0	-0.9	52.2*	-0.6	20.7	/
COc1ccc(Cc2nnc(SCc3nc4ccccc4c(=O)[nH]3)o2)cc1	-16.6	-0.1	2.1	9.7	1.8	-8.6	/
CCCCCc1c2c(cc(O)c1C(=O)O)OC(=O)c1c(cc(OC)cc1C(=O)CCCC)O2	/	/	15.2*	25.6	-0.5	1.5	8.5
O=C(c1c(Cl)nc2sccn12)N1CCN(c2cccc(Cl)c2)CC1	21.1	/	44.3*	17.2	i	0.8	3.4
CCC(C)C(=O)Nc1nc(C)c(-c2csc(Nc3cc(Cl)ccc3OC)n2)s1 (stereo unspecified)	9.5	0.5	7.6	27.0	-3.7	9.5	/
O=S1(=O)N=C(Nc2ccc(N3CCOCC3)cc2)c2ccccc21	9.2	/	-0.3	17.8	i	3.8	/
C=CCc1c(C)nc2c(C)cccc2c1SC(=N)N	-10.1	1.6	16.3*	31.5	i	-10.9	0.7
Cc1ccc(S(=O)(=O)c2cnc(N(C)Cc3ccccc3)nc2N)cc1C	/	/	/	/	/	-8.0	/
O=C(NCCCN1CCN(c2ccccc2)CC1)c1ccno1	/	/	/	/	/	3.0	/
Cc1ccnc(Nc2ccc(NCCNC(=O)c3cccc(F)c3)nn2)c1	/	/	/	/	/	20.0	/
CCCCn1cnc2c(c(-c3ccccc3)c(-c3ccccc3)n2Cc2ccco2)c1=N	7.1	2.7	6.2	0.0	i	6.5	/
CC(C)(C)OC(=O)[C@H](Cc1ccccc1)NC(=O)c1nc[nH]c1C(=O)NCc1ccccc1	19.4	0.5	3.4	17.5	-0.2	-0.8	/
O=C(CCl)Nc1ccccc1C(=O)c1ccccc1	-3.7	-0.1	12.6*	13.1	i	-12.2	9.3
CCC(C(=O)Nc1cccc(C(F)(F)F)c1)c1ccccc1 (stereo unspecified)	4.0	/	12.9*	13.7	/	-72.3	/
CCOc1ccc(NC(=NCc2ccc3c(c2)OCO3)SC2CC(=O)N(c3ccc(OCC)cc3)C2=O)cc1 (stereo unspecified)	-9.1	/	-1.3	17.7	-0.1	-1.1	/
O=C(c1nc2ccccc2s1)N1CCN(C(=O)c2cnn3c2CCCC3)CC1	/	/	/	/	/	-20.0	/
O=c1[nH]c(C2CCN(S(=O)(=O)c3ccccc3F)CC2)nc2c1nnn2Cc1ccc(OC(F)(F)F)cc1	14.8	0.5	13.1*	-3.0	-0.2	6.0	6.7
COc1ccc(S(=O)(=O)Nc2nc3ccccc3nc2Nc2ccccc2OC)cc1	/	/	/	/	/	-22.0	/
O=C(Oc1cccnc1)c1ccc(Cl)cc1	-0.8	/	24.1*	0.3	/	-12.2	33.6*
CCOC(=O)C(Nc1ccc2ccccc2c1)C(=O)OCC	22.2	/	3.3	-4.1	-0.2	57.6*	/
O=C(O)COc1ccc(Br)cc1C(c1c(C(=O)O)[nH]c2ccccc12)c1c(C(=O)O)[nH]c2ccccc12	/	/	13.1*	1.7	-0.8	7.8	16.1*
COC(C)(C)[C@H](O)COc1c2ccoc2cc2oc(=O)ccc12	9.5	1.4	1.6	0.9	1.2	-7.6	/
O=C(Cc1c(F)cccc1Cl)N1CCc2nc3ccc(F)cn3c(=O)c2C1	/	/	/	/	/	2.0	/
Cc1nn(-c2ccccc2)c(N)c1C(c1ccccc1)c1c(C)nn(-c2ccccc2)c1N	-6.0	/	13.9*	8.3	-0.1	5.7	-1.2

High-throughput results deposited in PubChem by several laboratories.
